Results taken from PubChem BioAssay (NCI).
This is part of a sample that, as a whole, favours compounds with a hit. Of some 83,000 tested, about 20% had one in any assay.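 48-hour exposure, single concentration, 96-well plates; percent growth endpoint where 0 means no net growth. Active: below 10.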 The source made the active and inactive calls.

How the values were obtained:
Assay in all cases: NCI-60 one-dose screen, 48 h (100 = growth as untreated, 0 = no growth, -100 = all killed)
Conditions in all cases: 10 µM
HCT-15 colon = system: HCT-15 colon
HT29 colon = system: HT29 colon
SNB-75 CNS = system: SNB-75 CNS
SNB-19 CNS = system: SNB-19 CNS
U251 CNS = system: U251 CNS
PC-3 prostate = system: PC-3 prostate
SK-MEL-5 melanoma = system: SK-MEL-5 melanoma
UACC-62 melanoma = system: UACC-62 melanoma
LOX IMVI melanoma = system: LOX IMVI melanoma
SK-MEL-28 melanoma = system: SK-MEL-28 melanoma
EKVX NSCLC = system: EKVX NSCLC
SN12C renal = system: SN12C renal
UO-31 renal = system: UO-31 renal
TK-10 renal = system: TK-10 renal
CAKI-1 renal = system: CAKI-1 renal
A498 renal = system: A498 renal
CCRF-CEM leukemia = system: CCRF-CEM leukemia
MOLT-4 leukemia = system: MOLT-4 leukemia
SK-MEL-2 melanoma = system: SK-MEL-2 melanoma
ACHN renal = system: ACHN renal

Measured: growth

CCCCCC(=O)O[C@]1(C(C)=O)CCC2C3CCC4=CC(=O)CC[C@]4(C)C3CC[C@@]21C (stereo not given in full)
inactive: HCT-15 colon 26.2% | HT29 colon 16.6% | SNB-75 CNS 46.3% | SNB-19 CNS 43.7% | U251 CNS 23.9% | UACC-62 melanoma 18.5% | LOX IMVI melanoma 10.4% | SK-MEL-28 melanoma 49.4% | EKVX NSCLC 27.1% | SN12C renal 21.5% | UO-31 renal 18.1% | TK-10 renal 40.4% | CAKI-1 renal 18.6% | A498 renal 19.4% | CCRF-CEM leukemia 21%
active: PC-3 prostate 6.12% | SK-MEL-5 melanoma -1.8% | MOLT-4 leukemia -23.1%

CC1C(=NC(=O)c2cnccn2)C(C)C(c2ccc(Cl)cc2)NC1c1ccncc1 (stereo not given)
inactive: HCT-15 colon 78.8% | HT29 colon 73% | SNB-75 CNS 78.5% | SNB-19 CNS 88.4% | U251 CNS 76.4% | PC-3 prostate 75.6% | SK-MEL-5 melanoma 88.2% | UACC-62 melanoma 91.3% | SK-MEL-28 melanoma 101% | SK-MEL-2 melanoma 104% | EKVX NSCLC 88.6% | SN12C renal 93.3% | TK-10 renal 130% | ACHN renal 91.5% | A498 renal 115% | CCRF-CEM leukemia 79.5% | MOLT-4 leukemia 78.5%

COc1ccc(/C=C2\CCCC3C2=Nc2ccccc2NC3c2ccc(OC)cc2)cc1 (stereo not given)
inactive: HCT-15 colon 93.9% | HT29 colon 74.8% | SNB-75 CNS 101% | SNB-19 CNS 92% | U251 CNS 80.9% | PC-3 prostate 86.9% | SK-MEL-5 melanoma 88.5% | LOX IMVI melanoma 57.4% | SK-MEL-28 melanoma 98.3% | SK-MEL-2 melanoma 92% | EKVX NSCLC 87.5% | SN12C renal 85.5% | UO-31 renal 74.1% | ACHN renal 113% | CAKI-1 renal 78.2% | A498 renal 77.3% | CCRF-CEM leukemia 80.4% | MOLT-4 leukemia 72%

S=C(SSC(=S)N(c1ccccc1)c1ccccc1)N(c1ccccc1)c1ccccc1
inactive: HCT-15 colon 103% | HT29 colon 96.6% | SNB-75 CNS 100% | SNB-19 CNS 99.4% | U251 CNS 87.9% | PC-3 prostate 81.9% | SK-MEL-5 melanoma 102% | LOX IMVI melanoma 95.2% | SK-MEL-28 melanoma 111% | SK-MEL-2 melanoma 95.1% | EKVX NSCLC 118% | SN12C renal 94.5% | UO-31 renal 97.1% | TK-10 renal 95.3% | ACHN renal 114% | A498 renal 114% | CCRF-CEM leukemia 87.9% | MOLT-4 leukemia 93.9%

CCOC(=O)C(C)(c1ccccc1)c1ccccc1
inactive: HCT-15 colon 104% | HT29 colon 96.2% | SNB-75 CNS 94.2% | SNB-19 CNS 99.3% | U251 CNS 104% | PC-3 prostate 97.8% | SK-MEL-5 melanoma 108% | LOX IMVI melanoma 102% | SK-MEL-28 melanoma 111% | SK-MEL-2 melanoma 114% | EKVX NSCLC 102% | SN12C renal 102% | UO-31 renal 94% | TK-10 renal 102% | ACHN renal 112% | A498 renal 105% | CCRF-CEM leukemia 103%

CN(C)CCCN1c2ccccc2CCc2ccc(Cl)cc21
inactive: HCT-15 colon 51.4% | HT29 colon 18.8% | SNB-75 CNS 39.2% | SNB-19 CNS 96.1% | U251 CNS 55.4% | PC-3 prostate 40.8% | LOX IMVI melanoma 56.9% | SK-MEL-28 melanoma 36.9% | EKVX NSCLC 70.5% | SN12C renal 61.5% | UO-31 renal 47.3% | TK-10 renal 71.3% | ACHN renal 69.2% | CAKI-1 renal 51.6% | CCRF-CEM leukemia 60.5% | MOLT-4 leukemia 30.8%
active: SK-MEL-5 melanoma -29.7% | UACC-62 melanoma 7.82%

CCCN(CCC)C(=O)[C@H](CC)[C@@H]1CC[C@@H](C)[C@@H]([C@H](C)[C@@H](O)[C@@H](C)C(=O)[C@H](CC)C2O[C@]3(C=C[C@@H](O)[C@]4(CC[C@@](C)([C@H]5CC[C@](O)(CC)[C@H](C)O5)O4)O3)[C@H](C)C[C@@H]2C)O1 (stereo not given in full)
active: HCT-15 colon -9.51% | HT29 colon 7.02% | SNB-75 CNS -12.8% | PC-3 prostate 6.69% | SK-MEL-5 melanoma -92.4% | LOX IMVI melanoma 1.21% | SK-MEL-2 melanoma 0.709% | EKVX NSCLC -13.6% | SN12C renal 3.43% | UO-31 renal -16.8% | ACHN renal -2.43%
inactive: SNB-19 CNS 17.8% | U251 CNS 21.5% | SK-MEL-28 melanoma 24.2% | TK-10 renal 20.7% | MOLT-4 leukemia 15.3%

OC(CCN1CCCC1)(c1ccccc1)C1CCCCC1 (stereo not given)
inactive: HCT-15 colon 92.4% | HT29 colon 101% | SNB-75 CNS 84% | SNB-19 CNS 107% | U251 CNS 105% | PC-3 prostate 98.6% | SK-MEL-5 melanoma 89.8% | LOX IMVI melanoma 99.9% | SK-MEL-28 melanoma 105% | SK-MEL-2 melanoma 111% | EKVX NSCLC 97.5% | SN12C renal 95.9% | TK-10 renal 108% | ACHN renal 94.7% | A498 renal 116% | CCRF-CEM leukemia 98.2% | MOLT-4 leukemia 109%

Cc1c2c[n+](C(C)C)ccc2c(C)c2c1[nH]c1ccccc12
active: SNB-19 CNS 4.83% | SK-MEL-5 melanoma -63.4% | SN12C renal -11.8%
inactive: HCT-15 colon 87.7% | HT29 colon 21.5% | SNB-75 CNS 41% | U251 CNS 13.6% | UACC-62 melanoma 10.5% | LOX IMVI melanoma 40.7% | SK-MEL-28 melanoma 15.7% | SK-MEL-2 melanoma 12.3% | EKVX NSCLC 29.4% | UO-31 renal 72.1% | TK-10 renal 54% | ACHN renal 85.7%

Cc1ccc(N=Nc2ccccc2)cc1
inactive: HCT-15 colon 99.5% | HT29 colon 92.3% | SNB-75 CNS 105% | SNB-19 CNS 102% | U251 CNS 101% | PC-3 prostate 78.1% | SK-MEL-5 melanoma 102% | LOX IMVI melanoma 103% | SK-MEL-28 melanoma 102% | SK-MEL-2 melanoma 97.6% | EKVX NSCLC 94.8% | UO-31 renal 94.8% | TK-10 renal 95.1% | ACHN renal 107% | CAKI-1 renal 96.4% | A498 renal 104% | CCRF-CEM leukemia 99% | MOLT-4 leukemia 95.5%

Cn1c2ccccc2c2c3[nH][nH]c(=O)c3c3c4ccccc4[nH]c3c21
active: SK-MEL-5 melanoma -18.1% | UACC-62 melanoma -5.51% | LOX IMVI melanoma -30.3% | UO-31 renal -26.9% | ACHN renal -8.79% | MOLT-4 leukemia 5.9%
inactive: HCT-15 colon 19.7% | HT29 colon 43.3% | SNB-75 CNS 37.2% | SNB-19 CNS 32.5% | U251 CNS 22.7% | SK-MEL-28 melanoma 29.3% | SK-MEL-2 melanoma 10.9% | EKVX NSCLC 49% | SN12C renal 16.1% | TK-10 renal 93% | CAKI-1 renal 60.2%

CC(=O)Nc1ccc(S(=O)(=O)N/N=C(\C)c2ccc(C)cc2C)cc1
inactive: HCT-15 colon 100% | HT29 colon 105% | SNB-75 CNS 77.4% | SNB-19 CNS 101% | U251 CNS 104% | PC-3 prostate 99.9% | SK-MEL-5 melanoma 113% | LOX IMVI melanoma 106% | SK-MEL-28 melanoma 108% | SK-MEL-2 melanoma 93.1% | SN12C renal 110% | TK-10 renal 108% | ACHN renal 95.3% | A498 renal 112% | CCRF-CEM leukemia 103% | MOLT-4 leukemia 97.7%

CC1CCCC(C(=O)O)C1C(=O)O (stereo not given)
inactive: HCT-15 colon 102% | HT29 colon 98.8% | SNB-75 CNS 100% | SNB-19 CNS 101% | U251 CNS 86% | PC-3 prostate 76% | SK-MEL-5 melanoma 102% | LOX IMVI melanoma 98% | SK-MEL-28 melanoma 111% | SK-MEL-2 melanoma 93.4% | EKVX NSCLC 95.4% | UO-31 renal 92.7% | TK-10 renal 93.8% | ACHN renal 105% | CAKI-1 renal 97.2% | A498 renal 95.8% | CCRF-CEM leukemia 99.3% | MOLT-4 leukemia 77.6%

O=C1/C(=C/c2ccc3c(c2)OCO3)SC(=S)N1C1c2ccccc2Oc2ccccc21
inactive: HCT-15 colon 93% | HT29 colon 117% | SNB-75 CNS 89.2% | SNB-19 CNS 96.8% | U251 CNS 113% | PC-3 prostate 93.1% | SK-MEL-5 melanoma 97.2% | LOX IMVI melanoma 89.1% | SK-MEL-28 melanoma 96.3% | SK-MEL-2 melanoma 115% | EKVX NSCLC 96.8% | UO-31 renal 74.2% | TK-10 renal 101% | ACHN renal 91.2% | CAKI-1 renal 92.8% | A498 renal 101% | CCRF-CEM leukemia 86.7% | MOLT-4 leukemia 96.5%

CCN(CC)CCCC(C)Nc1c2ccc(Cl)cc2nc2ccc(OC)cc12 (stereo not given)
inactive: HCT-15 colon 14.2% | SNB-75 CNS 16.3% | SNB-19 CNS 35.4% | U251 CNS 11.4% | PC-3 prostate 35% | SK-MEL-2 melanoma 57.6% | EKVX NSCLC 49% | SN12C renal 33.2% | ACHN renal 14.2% | A498 renal 74% | CCRF-CEM leukemia 39.4% | MOLT-4 leukemia 15.5%
active: HT29 colon -30.3% | SK-MEL-5 melanoma -87.5% | LOX IMVI melanoma -48.1% | SK-MEL-28 melanoma -57.6% | CAKI-1 renal 1.55%

COc1cc(/C=C2\CCCC3C2=Nc2ccccc2NC3c2cc(OC)c(OC)c(OC)c2)cc(OC)c1OC (stereo not given)
active: HCT-15 colon 6.11% | HT29 colon -3.94% | U251 CNS -11.4% | SK-MEL-5 melanoma -52% | LOX IMVI melanoma -62% | SN12C renal -4.27% | UO-31 renal 5.57% | ACHN renal -23% | CCRF-CEM leukemia 4.32% | MOLT-4 leukemia 0.606%
inactive: SNB-75 CNS 54.5% | SNB-19 CNS 64.4% | PC-3 prostate 38.2% | SK-MEL-28 melanoma 29.4% | SK-MEL-2 melanoma 17.9% | EKVX NSCLC 59.8%

COc1cc(C2C(C#N)=C(N)Oc3cc(O)ccc32)cc(OC)c1OC (stereo not given)
inactive: HCT-15 colon 30.1% | SNB-75 CNS 33.9% | SNB-19 CNS 44.9% | U251 CNS 11.1% | PC-3 prostate 21.5% | SK-MEL-5 melanoma 23% | LOX IMVI melanoma 45.7% | SK-MEL-28 melanoma 58% | SK-MEL-2 melanoma 23.4% | EKVX NSCLC 55.3% | SN12C renal 35.9% | UO-31 renal 43% | ACHN renal 51.8% | CAKI-1 renal 30.7%
active: HT29 colon 2.42% | A498 renal -5.59% | CCRF-CEM leukemia 8.88% | MOLT-4 leukemia 6.05%

COc1cc2c(Nc3ccc(-c4ccc(N)cc4)cc3)ncnc2c(OC)c1OC
inactive: HCT-15 colon 28.8% | HT29 colon 46.2% | SNB-75 CNS 82.8% | SNB-19 CNS 51.1% | U251 CNS 42.6% | PC-3 prostate 47.3% | LOX IMVI melanoma 31.1% | SK-MEL-28 melanoma 75.6% | SK-MEL-2 melanoma 18.5% | EKVX NSCLC 59.2% | SN12C renal 62.2% | UO-31 renal 22.7% | ACHN renal 32.1% | A498 renal 43.4% | CCRF-CEM leukemia 23.3% | MOLT-4 leukemia 19.8%
active: SK-MEL-5 melanoma -25.1% | CAKI-1 renal 3.89%
